Data taken from publication PMC5540273 (PLoS ONE, 2017).

Tested on: FLT3
Conditions: concentration: 1 μM,replicates: in singlicate; n = 1
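Further: KINOMEscan kinase panel screen.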

Structure (SMILES)	%Inh [%]
C=CC(=O)Nc1cc2c(Nc3ccc(F)c(Cl)c3)ncnc2cc1OCCCN1CCOCC1 [GW781483]	27
CC(C)Nc1cc(-c2ccc3c(N)n[nH]c3c2)nc(N)n1 [GSK2221681]	0
COc1ccc(C[C@@H](CN)NC(=O)c2cc(Br)c(-c3ccnc4[nH]ccc34)s2)cc1.Cl.Cl [GSK1389063]	98
Cc1occc1-c1nc(N)c(OC[C@@H](N)Cc2c[nH]c3ccccc23)cc1-c1cc2c(C)n[nH]c2cn1 [GSK1660450]	0
Cc1ccc2c(-c3ccncc3)c(-c3ccc(F)cc3)nn2c1.Cl [GW461484]	37
O=C(NCCCN1CCOC1=O)c1cnc(NCc2cc(Cl)ccc2Cl)nc1NC1CCCC1	21
Cc1n[nH]c2ccc(-c3cc(OC[C@@H](N)Cc4ccccc4)cnc3-c3ccoc3)cc12.O=C(O)C(F)(F)F.O=C(O)C(F)(F)F [GSK507358]	0
Cc1cc2cn[nH]c2cc1-c1cccc2c(N)c(C(N)=O)nnc12	10
NC(=O)c1cc(-c2ccccc2)cc2c(C3CCNCC3)c[nH]c12 [GSK301362]	47
Cc1ccc(-n2nc(C(C)(C)C)cc2NC(=O)Nc2ccc(OCCN3CCOCC3)c3ccccc23)cc1 [GW839464]	29
CC(C)N1C(=O)Cc2cc(Nc3ncc(C(F)(F)F)c(NCc4cccc(S(C)(=O)=O)c4)n3)ccc21	97.6
O=C(NCCNc1ccnc(NCc2ccc(F)cc2)n1)c1cc2ccccc2s1 [GSK1379944]	0
CNC(=O)c1ccccc1Sc1ccc2c(/C=C/c3ccccn3)n[nH]c2c1	0
Nc1nc(Nc2ccccc2)cc(-c2ccc3c(N)n[nH]c3c2)n1 [GSK2225749]	2
CCN(CC)CCCCNc1ncc2cc(-c3c(Cl)cccc3Cl)c(NC(=O)NC(C)(C)C)nc2n1	98.1
Cc1cc(C(=O)Nc2ccc(Oc3ccc4nc(NC(=O)C5CC5)cn4n3)cc2)nn1-c1ccccc1	97.5
CN(C)CC(O)COc1ccc(Nc2nccc(-c3cnn4nc(N5CCOCC5)ccc34)n2)cc1 (stereo not drawn) [GW767488]	58
Cl.Cl.Nc1nc(-c2ccc3c(N)n[nH]c3c2)cc(N2CCCC(NC(=O)c3ccccc3)C2)n1 (stereo not drawn) [GSK2286775]	0
CN(C)CCOc1ccc(-c2cc(-c3c[nH]nc3-c3ccccn3)ccn2)cc1 [GW835314]	59
C[C@@H]1CCN(C(=O)CC#N)C[C@@H]1N(C)c1ncnc2[nH]ccc12	0
Cl.Cl.NC[C@H](CC1CCCCC1)NC(=O)c1cc(Br)c(-c2ccnc3[nH]ccc23)s1 [GSK1581427]	68
Cl.Cl.NC[C@H](Cc1ccc(C(F)(F)F)cc1)NC(=O)c1cc(Br)c(-c2ccnc3[nH]ccc23)s1 [GSK1487252]	63
Cl.Oc1cc(-c2nc(-c3ccccc3)[nH]c2-c2ccncc2)ccc1Cl [SB-386023]	12
C[C@H]1Oc2cc(cnc2N)-c2c(nn(C)c2C#N)CN(C)C(=O)c2ccc(F)cc21	26
C[C@@H](Oc1cc(-c2cnn(C3CCNCC3)c2)cnc1N)c1c(Cl)ccc(F)c1Cl	40
CCn1c(-c2nonc2N)nc2c(C#CC(C)(C)O)nc(OCCN)cc21.Cl.Cl [GSK902056]	0
CCN(CC)CCOc1ccc(Nc2ncc3cc(-c4c(Cl)cccc4Cl)c(=O)n(C)c3n2)cc1 [SB-601273]	98.7
